Assay [1] addresses Lysosomal acid glucosylceramidase (Homo sapiens) (UniProt P04062). The assay can be described thus: Glucocerebrosidase-p2 (AID 348; in the data active means potency below about 10 µM; further: potency means the concentration at half of the fitted maximal effect). Conditions: purified GBA, blue fluorogenic substrate, 40 min. In short, it runs like this:
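Normal human glucocerebrosidase (0.2 nM) with blue fluorogenic substrate (80 uM final) in citrate/phosphate pH 5.9 with 10mM sodium taurocholate, 0.01% tween-20; 40 min RT, NaOH/glycine stop; fluorescence Ex 365/Em 440; AC50 from a titration from 0.6 nM upwards.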

A short description of assay [2]: AP1 Signaling Pathway (AID 357; active means well fitted curve in either direction with a large enough effect, not every such curve was filed as active;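 further: ME-180 reporter cells stimulated with EGF at its EC50 level; on the % scale 0 is the no-effect control and ±100 the full control effect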). Conditions: ME-180 AP-1-bla reporter, EGF-induced, beta-lactamase ratio, 5 h; at 7.69 µM (top of the series) unless noted. In short, it runs like this:
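Beta-lactamase reporter under AP-1 response element, ME-180 background. Stimulus: EC50 EGF. Compound exposure 5 h, 37 °C. Detection: CCF4, 2.5 h RT, 460/530 nm. Values: AC50 from titration.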

Assay [3] addresses Cytochrome P450 1A2 (Homo sapiens) (UniProt P05177). The assay can be described thus: p450-cyp1a2 (AID 410; calls by dose curve; further: potency means the concentration at half of the fitted maximal effect). The conditions noted are these: recombinant CYP1A2, luciferin-ME demethylation, luminescence; series mostly up to 57 µM. The gist of the method:
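O-Demethylation of luciferin 6' methyl ether by human CYP1A2 is monitored as luciferase luminescence. Substrate sits at Km (100uM); enzyme is 20nM. Values are scaled to 57 uM furafylline as maximal inhibition.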

A short description of assay [4]: NFAT Signaling Pathway (AID 444; active means well fitted curve in either direction with a large enough effect, not every such curve was filed as active;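 further: carbachol stimulus at about its EC50 of 1 µM final; on the % scale 0 is the no-effect control and ±100 the full control effect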). Conditions: Jurkat NFAT-bla M1, carbachol, beta-lactamase ratio, 5 h; at 7.69 µM (top of the series) unless noted. In short, it runs like this:
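Jurkat cells carrying an NFAT-driven β-lactamase reporter and co-transfected muscarinic M1 receptor were treated with compound plus carbachol (1 uM final, an EC50 level) for 5 h at 37 °C. CCF4 loading followed for 1 h at RT; 460/530 nm ratio gave %activity.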

Assay [5] can be described thus: Stat Signaling Pathway (AID 446; active means well fitted curve in either direction with a large enough effect, not every such curve was filed as active;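 further: ME-180 cervical cancer cells given 40 pM IL-6 alongside compound; SIE-controlled beta-lactamase reporter measured as 460/530 nm FRET emission ratio; on the % scale 0 is the no-effect control and ±100 the full control effect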). Conditions: ME-180 (cervical carcinoma) SIE beta-lactamase reporter, IL-6 stimulated, 5 h; at 7.69 µM (top of the series) unless noted. In short, it runs like this:
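Compound effects on IL-6-induced STAT reporter activity were measured in ME-180 cells. After overnight culture, cells were co-treated with 40 pM IL-6 for 5 hrs before beta-lactamase substrate loading at room temperature.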

Assay [6] deals with Glucocorticoid receptor (Homo sapiens) (UniProt P04150). The assay can be described thus: GR-EFC Redistribution (AID 451; calls by dose curve; further: potency means the concentration at half of the fitted maximal effect). Conditions: CHO-K1 GR-EFC translocation, beta-gal luminescence, 2 h. The gist of the method: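 CHO-K1 cells stably expressing nuclear-localized β-gal enzyme acceptor and GR fused C-terminally to the enzyme donor fragment; ligand-driven nuclear translocation restores β-gal by complementation. Compounds titrated up to 46 uM final, 2 h at 37 °C; luminescence read.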

The target of assay [7] is 3',5'-cyclic-AMP phosphodiesterase 4B (Homo sapiens) (UniProt Q07343). The assay can be described thus: qHTS Assay for Inhibitors of PDE-IV (AID 607; active means well fitted activation curve with a large enough effect in the main read-out, with a control signal flat, not every such curve was filed as active; further: % of control where 0% means no effect). Conditions: HEK293 ACTOne CNG channel cells, membrane potential fluorescence; series mostly up to 22.9 µM. In short, it runs like this: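 ACTOne HEK293 cells carry a modified cAMP-gated CNG channel and express endogenous PDE4; plated 1000 cells/well, compounds up to 22.9 uM final. Membrane-potential dye fluorescence (ex 535/em 590) was read; parental cells received 10 uM forskolin + 100 uM RO 20-1724.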
In general terms: qHTS replaces the single test concentration by a dilution series.

Assay [8] has as its target Cytochrome P450 3A4 (Homo sapiens) (UniProt P08684). The assay can be described thus: qHTS Assay for Inhibitors and Substrates of Cytochrome P450 3A4 (AID 884). Further: on the % scale 0 is the no-effect control and ±100 the full control effect; nearly all actives have a fitted effect of over 50% in size. Conditions: recombinant CYP3A4, Luciferin-PPXE luminescence; series mostly up to 57.1 µM. The gist of the method:
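Luminescent readout of luciferin produced by CYP3A4 (20 nM) dealkylation of Luciferin-PPXE, 25 uM (its KM). NADPH-driven reaction ran 60 min at RT after 10 min compound preincubation; data scaled to 57 uM ketoconazole as 100% inhibition.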

Assay [9] can be described thus: Primary qHTS for small molecule stabilizers of the endoplasmic reticulum resident proteome: Secreted ER Calcium Modulated Protein (SERCaMP) assay (AID 1508630). Further: on the % scale 0 is the no-effect control and ±100 the full control effect. The conditions noted are these: SH-SY5Y GLuc-SERCaMP (Gaussia luciferase released on ER calcium loss) secretion, thapsigargin, luminescence; series mostly up to 38.4 µM. In short, it runs like this: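 The SH-SY5Y reporter protocol was run at 3 concentrations up to 38.3 uM (primary) or 11 concentrations (follow-up): 16 h compound, 100 nM thapsigargin for 4 h, then extracellular luciferase luminescence.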

Assay [10] concerns the target Rap guanine nucleotide exchange factor 3 (Homo sapiens) (UniProt O95398). The assay can be described thus: Confirmatory qHTS for antagonist of cAMP-regulated guanine nucleotide exchange factor 3 (EPAC1) (AID 1645880).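 Further: plate controls were DMSO only for no effect and full effect of the ATA control for full effect; nearly all actives have a fitted effect of over 55% in size.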 Conditions: EPAC1 Rap1B-BODIPY-GDP exchange, fluorescence; series mostly up to 115 µM. The gist of the method: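 Released BODIPY-GDP fluoresces less than Rap1-bound BODIPY-GDP; the signal is followed at 480/540 nm at 5-min intervals over 30 min, after 5 min at room temperature. Reactions contain 100 nM EPAC1, 250 nM RAP1B-BODIPY-GDP and 50 uM GDP; results are normalized to ATA and DMSO.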

Assay [11] has the same target. The assay can be described thus: Confirmatory qHTS for agonist of cAMP-regulated guanine nucleotide exchange factor 3 (EPAC1) (AID 1645881).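 Further: EPAC1 catalysed release of BODIPY-GDP from Rap1B seen as fluorescence loss; nearly all actives have a fitted effect of over 75% in size.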 The conditions noted are these: EPAC1 Rap1B BODIPY-GDP exchange fluorescence; series mostly up to 154 µM.
Assay [12] concerns the target Rap guanine nucleotide exchange factor 4 (Homo sapiens) (UniProt Q8WZA2). The assay can be described thus: Confirmatory qHTS for agonist of cAMP-regulated guanine nucleotide exchange factor 4 (EPAC2) (AID 1645884).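 Further: nucleotide exchange releases bodipy-GDP from Rap1 and this lowers its fluorescence; nearly all actives have a fitted effect of over 65% in size.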 Further: potency means the concentration at half of the fitted maximal effect. Conditions: EPAC2 GEF activity, Rap1B-BODIPY-GDP fluorescence; series mostly up to 154 µM.
Assay [13] deals with Glucocorticoid receptor (Homo sapiens) (UniProt P04150). The assay can be described thus: GR-GFP Redistribution (AID 450;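 active means compounds whose dose series gives a full or clear partial fitted curve of increased nuclear translocation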; further: potency means the concentration at half of the fitted maximal effect). The conditions noted are these: U2OS GR-GFP nuclear translocation, laser cytometry, 2 h.
Assay [14] has as its target Mitogen-activated protein kinase 10 (Mus musculus) (UniProt Q61831). The assay can be described thus: JNK3 AlphaScreen Assay (AID 530; active means well fitted curve in either direction with a large enough effect, not every such curve was filed as active). Conditions: JNK3 lysate, c-Jun phosphorylation; series mostly up to 57.1 µM. The gist of the method:
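Phosphorylation of biotinylated GST-cJun(1-79) at Ser73 is measured by AlphaScreen proximity luminescence. Enzyme is JNK3 in HepG2 lysates activated with interleukin-1beta and tumor necrosis factor alpha; ATP is 10 uM final.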
(In general: Bead proximity is the source of the signal in Alpha formats.)

Assay [15] deals with Dual specificity protein kinase CLK4 (Homo sapiens) (UniProt Q9HAZ1). The assay can be described thus: qHTS Assay for Inhibitors of CDC-like Kinase 4 (Kinase-Glo Assay) (AID 1770). Further: nearly all actives have a fitted effect of over 65% in size. Further: potency means the concentration at half of the fitted maximal effect. The conditions noted are these: recombinant Clk4, Kinase-Glo ATP depletion luminescence; series mostly up to 66.7 µM. In short, it runs like this:
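Inhibition was judged from remaining ATP, measured by Ultra-Glo luciferase bioluminescence after Clk4 (25 nM) had acted on RS peptide at 1 uM ATP for 4.5 hours, room temperature.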

The target is the same in assay [16]. The assay can be described thus: qHTS Assay for Inhibitors of CDC-like Kinase 4 (ADP-FP Assay) (AID 1795). Further: nearly all actives have a fitted effect of over 60% in size. Further: potency means the concentration at half of the fitted maximal effect. The conditions noted are these: Transcreener ADP fluorescence polarization; series mostly up to 50 µM. The gist of the method:
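Inhibition of ADP formation by 6.25 nM Clk4 is measured using 1 uM ATP and 100 uM RS repeat peptide over one hour. Produced ADP displaces a fluorescent tracer from antibody, lowering polarization.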

The target of assay [17] is Ubiquitin carboxyl-terminal hydrolase 1 (Homo sapiens) (UniProt O94782). The assay can be described thus: Inhibitors of USP1/UAF1: Pilot qHTS (AID 504865).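 Further: rhodamine fluorescence freed from ubiquitin-rhodamine substrate followed over time; top concentration of the series differs between compounds; on the % scale 0 is the no-effect control and ±100 the full control effect; nearly all actives have a fitted effect of over 35% in size.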 Conditions: purified USP1/UAF1, Ub-rhodamine cleavage fluorescence; series mostly up to 54.9 µM. In short, it runs like this: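 Kinetic fluorescence assay: 1nM USP1/UAF1, 15 min compound preincubation, then 150nM Ub-Rho; 480/540 nm.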

In assay [18] the target is Rap guanine nucleotide exchange factor 4 (Homo sapiens) (UniProt Q8WZA2). The assay can be described thus: Confirmatory qHTS for antagonist of cAMP-regulated guanine nucleotide exchange factor 4 (EPAC2) (AID 1645885). Further: nearly all actives have a fitted effect of over 25% in size. Further: potency means the concentration at half of the fitted maximal effect. Conditions: EPAC2 Rap1B-BODIPY-GDP exchange fluorescence, biochemical; series mostly up to 114 µM.
Assay [19] has as its target Cytochrome P450 3A4 (Homo sapiens) (UniProt P08684). The assay can be described thus: qHTS Assay for Activators of Cytochrome P450 3A4 (AID 885). Further: nearly all actives have a fitted effect of over 65% in size. The conditions noted are these: recombinant CYP3A4, Luciferin-PPXE luminescence, 60 min; series mostly up to 57.1 µM. In short, it runs like this: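 CYP3A4 activity: Luciferin-PPXE O-dealkylation, 25uM substrate, 200mM KPO4, RT throughout. Read-out is luciferase luminescence; higher values reflect activation.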

This note sets out measurements from PubChem BioAssay (NCATS).

The structures appear in SMILES notation. A number with no mark means an inactive call. Results filed as inconclusive are left out. Calls of active or inactive are those of the source. Unless noted, the call rests on the fitted dose curve; in most records, active means well fitted curve in the direction sought with a large enough effect; inconclusive means small, poorly fitted or top-dose-only effect, or another doubt; inactive means no such curve, though single readings can be large; an effect the other way counts as inactive or inconclusive. Some results are limits rather than exact numbers.

Rap guanine nucleotide exchange factor 3 (Homo sapiens), sequence (O95398 whole entry, looked up): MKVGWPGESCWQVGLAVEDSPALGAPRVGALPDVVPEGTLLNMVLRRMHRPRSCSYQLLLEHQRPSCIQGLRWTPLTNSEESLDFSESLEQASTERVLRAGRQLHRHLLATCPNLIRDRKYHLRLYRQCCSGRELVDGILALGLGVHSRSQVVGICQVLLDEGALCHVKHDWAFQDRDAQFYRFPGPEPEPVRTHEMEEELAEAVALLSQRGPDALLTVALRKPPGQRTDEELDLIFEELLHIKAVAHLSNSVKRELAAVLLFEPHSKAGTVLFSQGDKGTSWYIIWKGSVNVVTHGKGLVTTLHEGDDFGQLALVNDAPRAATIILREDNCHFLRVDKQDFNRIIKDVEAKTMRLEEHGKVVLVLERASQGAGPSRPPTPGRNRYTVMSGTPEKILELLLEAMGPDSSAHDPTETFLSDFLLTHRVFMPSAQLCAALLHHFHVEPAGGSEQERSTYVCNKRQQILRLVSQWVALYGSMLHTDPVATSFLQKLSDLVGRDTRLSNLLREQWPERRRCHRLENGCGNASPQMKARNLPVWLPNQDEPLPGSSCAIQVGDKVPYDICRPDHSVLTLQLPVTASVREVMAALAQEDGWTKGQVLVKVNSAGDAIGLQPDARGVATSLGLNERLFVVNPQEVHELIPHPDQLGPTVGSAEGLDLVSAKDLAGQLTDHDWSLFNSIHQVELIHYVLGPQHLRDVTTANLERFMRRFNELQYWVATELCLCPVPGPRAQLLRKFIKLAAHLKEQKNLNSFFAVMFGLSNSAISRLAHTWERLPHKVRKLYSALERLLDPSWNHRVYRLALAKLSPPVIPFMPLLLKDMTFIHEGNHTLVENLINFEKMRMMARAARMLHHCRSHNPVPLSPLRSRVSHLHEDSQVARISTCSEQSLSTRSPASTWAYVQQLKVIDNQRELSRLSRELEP
Dual specificity protein kinase CLK4 (Homo sapiens), sequence (Q9HAZ1 whole entry, looked up): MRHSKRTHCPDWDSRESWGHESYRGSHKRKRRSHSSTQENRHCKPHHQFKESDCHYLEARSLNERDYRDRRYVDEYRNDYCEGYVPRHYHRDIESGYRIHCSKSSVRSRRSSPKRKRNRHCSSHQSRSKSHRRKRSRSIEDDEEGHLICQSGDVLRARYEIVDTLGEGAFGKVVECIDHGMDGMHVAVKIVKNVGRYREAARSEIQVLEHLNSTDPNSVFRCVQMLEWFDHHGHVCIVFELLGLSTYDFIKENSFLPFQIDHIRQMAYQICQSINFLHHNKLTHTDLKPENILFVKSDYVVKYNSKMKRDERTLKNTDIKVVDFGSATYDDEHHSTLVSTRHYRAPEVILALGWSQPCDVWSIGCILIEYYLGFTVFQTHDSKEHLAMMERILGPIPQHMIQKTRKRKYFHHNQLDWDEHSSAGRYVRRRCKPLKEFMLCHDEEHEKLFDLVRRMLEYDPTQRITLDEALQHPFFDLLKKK
Rap guanine nucleotide exchange factor 4 (Homo sapiens), sequence (Q8WZA2 whole entry, looked up): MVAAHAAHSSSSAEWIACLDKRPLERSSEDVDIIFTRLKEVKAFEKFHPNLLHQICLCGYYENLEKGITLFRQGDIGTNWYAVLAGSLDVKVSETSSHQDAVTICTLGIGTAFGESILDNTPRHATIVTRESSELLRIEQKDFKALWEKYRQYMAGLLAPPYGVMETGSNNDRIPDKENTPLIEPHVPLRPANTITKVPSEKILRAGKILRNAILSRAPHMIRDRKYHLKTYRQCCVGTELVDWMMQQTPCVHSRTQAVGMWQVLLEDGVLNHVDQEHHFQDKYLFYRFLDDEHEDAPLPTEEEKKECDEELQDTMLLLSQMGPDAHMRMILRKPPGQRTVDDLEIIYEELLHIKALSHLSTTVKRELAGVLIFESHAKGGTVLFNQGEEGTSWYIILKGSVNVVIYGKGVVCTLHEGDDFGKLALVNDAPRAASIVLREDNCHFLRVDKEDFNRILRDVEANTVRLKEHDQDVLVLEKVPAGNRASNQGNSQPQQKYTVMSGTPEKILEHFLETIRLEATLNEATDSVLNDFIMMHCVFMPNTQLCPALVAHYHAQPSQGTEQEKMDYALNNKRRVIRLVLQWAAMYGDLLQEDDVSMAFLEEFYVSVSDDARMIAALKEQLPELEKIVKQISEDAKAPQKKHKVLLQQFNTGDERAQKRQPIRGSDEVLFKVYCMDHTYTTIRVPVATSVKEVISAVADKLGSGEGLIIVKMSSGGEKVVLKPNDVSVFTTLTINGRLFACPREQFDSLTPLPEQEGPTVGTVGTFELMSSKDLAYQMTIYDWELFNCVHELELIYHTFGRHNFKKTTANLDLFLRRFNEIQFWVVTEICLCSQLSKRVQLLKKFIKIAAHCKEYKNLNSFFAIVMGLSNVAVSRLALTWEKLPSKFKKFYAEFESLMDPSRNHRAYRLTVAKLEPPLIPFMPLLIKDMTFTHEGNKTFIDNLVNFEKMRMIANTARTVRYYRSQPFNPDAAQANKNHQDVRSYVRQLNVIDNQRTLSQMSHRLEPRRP
Cytochrome P450 3A4 (Homo sapiens), sequence (P08684 whole entry, looked up): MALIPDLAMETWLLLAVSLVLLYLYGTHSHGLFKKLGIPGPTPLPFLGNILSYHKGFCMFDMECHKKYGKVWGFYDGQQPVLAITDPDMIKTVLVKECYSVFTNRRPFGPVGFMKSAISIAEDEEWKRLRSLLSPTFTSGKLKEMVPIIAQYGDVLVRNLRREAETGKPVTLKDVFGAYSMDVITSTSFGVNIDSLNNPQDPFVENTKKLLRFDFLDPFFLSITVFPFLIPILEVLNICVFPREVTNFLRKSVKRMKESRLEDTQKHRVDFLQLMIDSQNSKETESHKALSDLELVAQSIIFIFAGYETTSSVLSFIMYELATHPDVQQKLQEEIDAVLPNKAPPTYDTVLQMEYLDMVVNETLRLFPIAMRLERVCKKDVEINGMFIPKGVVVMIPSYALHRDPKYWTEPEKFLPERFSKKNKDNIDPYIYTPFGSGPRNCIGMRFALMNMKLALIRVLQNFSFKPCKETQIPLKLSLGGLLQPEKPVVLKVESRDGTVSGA
Cytochrome P450 1A2 (Homo sapiens), sequence (P05177 whole entry, looked up): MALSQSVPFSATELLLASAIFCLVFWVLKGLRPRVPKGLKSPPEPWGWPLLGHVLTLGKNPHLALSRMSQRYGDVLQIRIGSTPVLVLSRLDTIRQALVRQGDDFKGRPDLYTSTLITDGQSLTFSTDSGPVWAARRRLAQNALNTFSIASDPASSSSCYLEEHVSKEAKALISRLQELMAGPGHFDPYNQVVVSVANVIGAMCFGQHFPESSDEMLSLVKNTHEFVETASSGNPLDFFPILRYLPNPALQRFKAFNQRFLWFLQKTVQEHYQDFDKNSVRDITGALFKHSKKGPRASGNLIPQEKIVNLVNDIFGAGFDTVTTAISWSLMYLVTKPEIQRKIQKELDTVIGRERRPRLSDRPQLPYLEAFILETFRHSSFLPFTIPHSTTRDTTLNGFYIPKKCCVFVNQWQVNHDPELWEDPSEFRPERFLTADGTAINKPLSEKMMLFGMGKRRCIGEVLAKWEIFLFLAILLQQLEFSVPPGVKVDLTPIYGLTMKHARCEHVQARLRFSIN
Glucocorticoid receptor (Homo sapiens), sequence (P04150 whole entry, looked up, the tested form may be a part): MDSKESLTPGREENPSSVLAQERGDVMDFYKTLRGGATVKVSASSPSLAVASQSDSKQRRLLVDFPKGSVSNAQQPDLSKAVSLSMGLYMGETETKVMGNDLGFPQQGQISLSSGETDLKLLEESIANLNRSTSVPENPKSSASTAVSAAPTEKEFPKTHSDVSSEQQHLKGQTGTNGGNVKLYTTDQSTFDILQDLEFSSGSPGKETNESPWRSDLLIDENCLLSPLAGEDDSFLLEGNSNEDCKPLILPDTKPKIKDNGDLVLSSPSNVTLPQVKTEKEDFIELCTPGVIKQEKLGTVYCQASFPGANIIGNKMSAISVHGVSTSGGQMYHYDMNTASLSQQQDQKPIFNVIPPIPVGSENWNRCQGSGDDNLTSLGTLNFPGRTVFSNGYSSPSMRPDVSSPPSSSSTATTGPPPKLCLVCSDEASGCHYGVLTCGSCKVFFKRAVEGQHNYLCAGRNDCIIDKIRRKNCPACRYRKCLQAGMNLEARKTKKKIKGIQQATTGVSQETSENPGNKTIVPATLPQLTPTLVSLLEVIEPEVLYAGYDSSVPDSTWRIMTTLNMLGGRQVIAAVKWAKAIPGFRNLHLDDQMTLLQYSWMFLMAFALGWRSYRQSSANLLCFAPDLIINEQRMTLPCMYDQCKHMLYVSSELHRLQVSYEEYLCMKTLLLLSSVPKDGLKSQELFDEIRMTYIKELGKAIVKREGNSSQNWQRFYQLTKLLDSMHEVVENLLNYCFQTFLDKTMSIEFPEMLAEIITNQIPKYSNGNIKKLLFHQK
Lysosomal acid glucosylceramidase (Homo sapiens), sequence (P04062 whole entry, looked up): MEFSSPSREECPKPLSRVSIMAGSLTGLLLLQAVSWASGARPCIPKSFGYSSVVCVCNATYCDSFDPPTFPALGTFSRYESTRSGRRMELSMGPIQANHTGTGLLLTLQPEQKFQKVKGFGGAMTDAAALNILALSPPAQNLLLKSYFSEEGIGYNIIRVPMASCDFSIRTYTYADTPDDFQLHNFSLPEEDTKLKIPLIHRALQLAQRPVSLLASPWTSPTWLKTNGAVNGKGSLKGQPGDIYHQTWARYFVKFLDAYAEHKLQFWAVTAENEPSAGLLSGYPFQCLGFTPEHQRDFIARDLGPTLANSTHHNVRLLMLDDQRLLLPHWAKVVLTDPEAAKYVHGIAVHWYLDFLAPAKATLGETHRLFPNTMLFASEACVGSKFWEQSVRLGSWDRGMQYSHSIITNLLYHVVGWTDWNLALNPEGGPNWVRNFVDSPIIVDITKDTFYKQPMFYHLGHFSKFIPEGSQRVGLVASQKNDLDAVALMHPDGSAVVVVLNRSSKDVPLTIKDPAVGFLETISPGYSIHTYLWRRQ

As for `Cn1cccc1C(=O)N1CCC2(CC1)CN(c1cccc(-c3ccccc3)c1)C2`, the Potency in assay [1] was greater than 11.4 µM; in assay [3] it was 25.1 µM (active); in assay [6], greater than 46 µM. Moreover, the activity change, negative = inhibition was -14% in assay [2] and -2.77% in assay [4]. Besides, the activity, negative = inhibition in [5] was -13.7%. In addition, the Potency entry in assay [7], in [8], in assay [10], in [11] and in [12] was “inactive” each time. Further, in assay [9], the result was inactive.

For `COc1ccccc1-c1ccc2ncnc(N(C)Cc3ccco3)c2c1`, the Potency in assay [1] was greater than 11.4 µM; in [13], greater than 46 µM; in assay [6] it was greater than 46 µM; in assay [15] it was 8.91 µM (active); in assay [16], 2.82 µM (active); in [18], 39.3 µM (active). The activity change, negative = inhibition is 10.4% in assay [2] and -26.4% in assay [4]. The activity, negative = inhibition in assay [5] was -6.49%. Moreover, the Potency result in [14], in assay [17], in [11] and in [12] was “inactive” each time. Besides, the result in assay [9] was inactive.

In the case of `O=c1c(-c2ccc(Cl)cc2)nc2cncnc2n1Cc1ccccc1Cl`, the activity change, negative = inhibition is 8.01% in assay [2] and -29.5% in [4]. The Potency in [3] is 1.26 µM (active); in assay [13], greater than 9.22 µM; in assay [6], greater than 46 µM. In addition, the activity, negative = inhibition in [5] was 13%. In addition, the Potency result in [14], in [7], in assay [19], in [10], in assay [11] and in assay [12] was “inactive” each time. In addition, the Potency result in [18] was “inactive”. Moreover, the outcome in assay [9] was inactive.

Take `CN(C)c1ncc2nc(-c3cc(F)cc(F)c3)c(=O)n(Cc3cccs3)c2n1`: the Potency in [1] was greater than 11.4 µM; in assay [3], 1.58 µM (active); in assay [13], greater than 9.22 µM; in assay [6], greater than 46 µM. Further, the activity change, negative = inhibition in assay [4] was 110% [activator] (active). The activity, negative = inhibition in assay [5] is 190% [activator] (active). In addition, the Potency entry in [7], in [19], in assay [10], in [11], in assay [12] and in assay [18] was “inactive” each time. The outcome in assay [9] was inactive.

As to `N#CCCn1c(=O)c(-c2ccc(Cl)cc2)nc2cnc(Nc3ccccc3)nc21`, the Potency was greater than 11.4 µM in assay [1], greater than 9.22 µM in [13], greater than 46 µM in assay [6] and 79.3 µM (active) in assay [12]. Further, in assay [2], the activity change, negative = inhibition is -28%. For the same compound, in assay [5], the activity, negative = inhibition was -24.6%. Also, the Potency result in assay [14], in [7], in assay [15], in [16], in [17] and in [10] was “inactive” each time. Also, the Potency result in assay [18] was “inactive”. The outcome in assay [9] was inactive.

Take `COc1cc(/C=C\c2ccc(OC)cc2OC)cc(OC)c1`: the values for the Potency in [3], in [13] and in assay [6] were 0.794 µM (active), greater than 46 µM and greater than 46 µM, respectively. Moreover, the Potency result in [7], in assay [19], in [10], in assay [11] and in assay [12] was “inactive” each time. For the same compound, the result in [9] was inactive.

In the case of `COc1ccc(-n2c(=O)c(-c3cccs3)nc3cnc(Nc4cccc(OC)c4)nc32)cc1`, the Potency in [1] was greater than 11.4 µM; in assay [6] it was greater than 46 µM. For the same compound, the activity change, negative = inhibition in assay [2] is -24.6%. For the same compound, the activity, negative = inhibition in [5] was -11%. Further, the Potency entry in assay [14], in assay [19], in [10] and in assay [18] was “inactive” throughout. Besides, the result in assay [9] was inactive.

In the case of `COC(=O)N1CCC2(CCCN(c3cccc(-c4ccccc4)c3)C2)CC1`, the figures for the Potency in assay [1] and in [6] were greater than 11.4 µM and greater than 46 µM, respectively. In assay [2], the activity change, negative = inhibition was 3.74%. In [5], the activity, negative = inhibition was -6.31%. In addition, the Potency entry in [14], in assay [7], in assay [10], in [11], in [12] and in assay [18] was “inactive” throughout. Besides, the result in [9] was inactive.
